HTT aggregate: reduces HttQ103-GFP aggregates in PC12 cells | PC12 HttQ103-GFP aggregates, Acumen cytometry, 40 h | Potency, µM (series often up to 46.1 µM), most hits filed as inhibitors | 1.1% of 220,000 active | AID 1688; active = well fitted curve in the direction sought with a large enough effect; inconclusive = small, poorly fitted or top-dose-only effect, or another doubt; inactive = no such curve, though single readings can be large; an effect the other way counts as inactive or inconclusive; note: nearly all actives have a fitted effect of over 60% in size
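Aggregates are detected as GFP objects 1–25 µm with signal 6 STDEV over background in lysates of induced PC12 cells. These carry Huntingtin exon 1 with 103 glutamines fused to GFP under an ecdysone promoter; compounds titrated.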
Lamin A splicing: LMNA splicing modulation. HeLa LMNA splicing GFP/RFP minigene ratio, 48 h. Potency, µM (titrated, usually from 46.1 µM), actives largely listed as inhibitors. 0.01% of 200,000 active. AID 1487; active = well fitted inhibition curve with a large enough effect in the signal ratio, with a control signal flat, not every such curve was filed as active; inconclusive = small, poorly fitted or top-dose-only effect, or effect the other way, or a change in a side signal; the % refers to the signal ratio
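S3 HeLa cells stably expressing lamin A-EGFP splicing minigene plus DsRed2, 600 cells/well, 48 h compound exposure at 37C. Laser-scanning cytometry; analysed as GFP (500-530 nm)/RFP (575-640 nm) total intensity ratio; 0.5% DMSO vehicle.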
HPGD inh: HPGD (human) dehydrogenase inhibition; P15428; purified HPGD, NADH fluorescence kinetic, PGE2 substrate; Potency, µM, most hits filed as inhibitors; 4.3% of 150,000 active; AID 894
Target sequence (P15428 whole entry, looked up): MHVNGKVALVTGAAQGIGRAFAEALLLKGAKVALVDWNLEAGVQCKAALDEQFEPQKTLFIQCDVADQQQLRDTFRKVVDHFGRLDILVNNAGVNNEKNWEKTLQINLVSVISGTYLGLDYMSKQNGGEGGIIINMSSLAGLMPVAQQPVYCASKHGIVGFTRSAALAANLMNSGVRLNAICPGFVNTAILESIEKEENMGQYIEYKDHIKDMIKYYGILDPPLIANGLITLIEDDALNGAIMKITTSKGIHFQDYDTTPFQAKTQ
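20 nM HPGD preincubated 15 min at room temperature with compound in 50 mM Tris-HCl pH 8, 0.01% Tween 20. Started with 1 mM NAD+ and 30 uM prostaglandin E2; NADH fluorescence (360/450 nm) read 5 times over 30-s intervals, last minus first.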
JMJD2E inh: JMJD2E (human) inhibition. 1.6% of 230,000 active. Potency, µM (titrated, usually from 57.1 µM), most hits filed as inhibitors. JMJD2E catalytic domain, FDH-coupled NADH fluorescence (FDH is formaldehyde dehydrogenase); note: nearly all actives have a fitted effect of over 50% in size
Target sequence (B2RXH2 1-337 limits assumed): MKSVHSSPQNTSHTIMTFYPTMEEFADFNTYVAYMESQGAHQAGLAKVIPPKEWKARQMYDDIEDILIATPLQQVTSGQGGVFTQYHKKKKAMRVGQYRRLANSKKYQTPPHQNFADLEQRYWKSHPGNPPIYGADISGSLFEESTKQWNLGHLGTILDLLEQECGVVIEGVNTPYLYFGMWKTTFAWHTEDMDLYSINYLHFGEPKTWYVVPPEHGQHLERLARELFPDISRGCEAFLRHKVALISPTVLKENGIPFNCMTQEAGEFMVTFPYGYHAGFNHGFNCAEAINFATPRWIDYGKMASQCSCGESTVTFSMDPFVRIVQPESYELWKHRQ
HTT ATP protect: protects HTT-Q103 PC12 cells, measured by ATP; Potency, µM (highest dose often 56.4 µM), usual class: activators; 0.14% of 230,000 active; PC12 HTT-Q103 induced, cytoprotection, ATP luminescence, 40 h; active = well fitted curve in the direction sought with a large enough effect; inconclusive = small, poorly fitted or top-dose-only effect, or another doubt; inactive = no such curve, though single readings can be large; an effect the other way counts as inactive or inconclusive; note: nearly all actives have a fitted effect of over 45% in size
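PC12 cells with ecdysone-inducible HTT exon 1 Q103-GFP, induced with 100 nM tebufenozide and co-treated with library compounds in a dose series (1536-well, 1500 cells/well). Cytoprotection read as ATP content by ATPlite luminescence.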
ALDH1A1 block: inhibitors of human aldehyde dehydrogenase 1A1. Purified ALDH1A1, NADH fluorescence, propionaldehyde substrate. Potency, µM (doses to about 75.3 µM), most hits filed as inhibitors. 7.3% of 220,000 active
Of the large screens only hits and unclear results are named; the others gave an inactive call. A selection: hits, their analogues and other compounds. The true share with any hit is near 9.2%. Unless noted, calls come from the whole dose curve; as a rule, active = well fitted inhibition curve with a large enough effect (not every such curve was filed as active); inconclusive = small, poorly fitted or top-dose-only effect, or another doubt; inactive = no such curve, though single readings can be large or run the other way.

CC(=O)c1sc2nc(C)cc(C)c2c1N	HTT aggregate inconclusive, HPGD inh inconclusive, JMJD2E inh inconclusive, ALDH1A1 block inconclusive
O=C(CSC1CC(=O)N(CCc2ccccc2)C1=O)Nc1ccc(Br)cc1 (stereo not drawn)	none
COCCCNC(=O)c1nc2c(nnn2Cc2cc(C)ccc2C)c(=O)[nH]1	HPGD inh 0.45µM
O=C(O)c1ccc(CNC(=O)c2ccc(Br)o2)cc1	none
C=C(C)CSc1nc(N)c(C#N)c(-c2ccc(C)cc2)c1C#N	HPGD inh 14µM, ALDH1A1 block 10µM
O=C(COc1ccc2ccccc2c1)NCCNC(=O)COc1ccc2ccccc2c1	HTT aggregate inconclusive
CCOC(=O)NC(NC(=S)Nc1ccccc1OC)C(Cl)(Cl)Cl (stereo not drawn)	JMJD2E inh inconclusive
CC1CCN(CC(CS(=O)(=O)c2ccc([N+](=O)[O-])cc2)N2CCC(C)CC2)CC1 (stereo not drawn)	none (no result: Lamin A splicing, HPGD inh, ALDH1A1 block)
O=C1NC(O)=NC1(c1ccccc1)c1ccccc1	none (no result: HTT aggregate)
Cc1cc(N)c2ccccc2n1	none (no result: Lamin A splicing, HPGD inh)
Cc1cc(C)c2c(=O)n(CC(=O)NCCCN3CCOCC3)sc2n1	HPGD inh inconclusive, JMJD2E inh inconclusive, ALDH1A1 block inconclusive
O=S(=O)(c1ccc2c(c1)OCCO2)N1CCC(n2nnc3cc(C(F)(F)F)ccc32)CC1	HTT aggregate 10µM, Lamin A splicing inconclusive
CC(C)C(OC(=O)c1cc2occc2n1C)C(=O)NCc1ccc2c(c1)OCO2 (stereo not drawn)	Lamin A splicing inconclusive, HPGD inh 13µM, ALDH1A1 block inconclusive
CCOc1ccc2nc(N3CCCC(C(=O)N4CCN(CC)CC4)C3)sc2c1 (stereo not drawn)	JMJD2E inh inconclusive
COCc1cc(C)nc2sc(C(=O)N3CCCC3)c(N)c12	HPGD inh 2.51µM, ALDH1A1 block inconclusive
O=C(O)/C=C/C(=O)Nc1ccc2c(c1)NC(=O)CO2	ALDH1A1 block 22.4µM (no result: Lamin A splicing, HPGD inh)
COC(=O)c1c(NC(=O)C(Cl)Cl)sc2c1C(C(=O)OC)CC2 (stereo not drawn)	ALDH1A1 block 0.891µM (no result: Lamin A splicing, HPGD inh)
CC(Sc1nc(-c2ccccc2)cc(C(F)(F)F)n1)C(=O)NCc1ccco1 (stereo not drawn)	none
CCOc1ccc(/C=C2\SC(N3CCc4ccccc4C3)=NC2=O)cc1	HPGD inh 22µM
COc1cc(Nc2ccccc2Cl)c([N+](=O)[O-])nc1[N+](=O)[O-]	HPGD inh 25.1µM
CCN(CC)Cc1ccc(Nc2ccnc3cc(Cl)ccc23)cc1O	HTT ATP protect 14µM (no result: HTT aggregate, Lamin A splicing)
Cc1cc(N=Cc2c(O)ccc3cc(Br)ccc23)no1	Lamin A splicing inconclusive, HPGD inh 10µM, JMJD2E inh inconclusive, ALDH1A1 block 1.8µM (no result: HTT ATP protect)
O=C(O)c1ccc(C(=O)Nc2cccc(NC(=O)C3CCCO3)c2)cc1 (stereo not drawn)	HPGD inh 22µM
COc1cc(OC)c(NC(=O)c2c3c(nc4ccccc24)C(=O)N(C2CCCCC2)C3)cc1Cl	none (no result: HTT aggregate, HPGD inh, JMJD2E inh, HTT ATP protect, ALDH1A1 block)
O=C(CSc1nnnn1-c1cccnc1)Nc1ccc(OCc2ccccc2)cc1	ALDH1A1 block 4µM
O=C(NCc1cccc(F)c1)C1CCN(S(=O)(=O)Cc2ccccc2)CC1	none
CN(C)S(=O)(=O)c1cc(NC(=O)CN2CCCc3ccccc32)ccc1Cl	HTT aggregate inconclusive, JMJD2E inh inconclusive, ALDH1A1 block 8.9µM (no result: HPGD inh)
O=[N+]([O-])c1ccc(-c2csc(Nc3ccccc3)[n+]2Cc2ccccc2)cc1	Lamin A splicing inconclusive, ALDH1A1 block 31.6µM
CCc1cc(=O)oc2cc(C)c(CN3CCCCC3)c(O)c12	JMJD2E inh inconclusive, ALDH1A1 block inconclusive
CCOC(=O)CSc1[nH]c2cc(OC)ccc2c1[N+](=O)[O-]	none (no result: Lamin A splicing, HPGD inh)
COc1ccccc1C1(CC(=O)N2CCCCC2)CCOC(C(C)C)C1 (stereo not drawn)	Lamin A splicing inconclusive, HPGD inh 25µM, JMJD2E inh inconclusive
CCCCn1c(=O)c2c(O)cc(=O)oc2c2ccccc21	ALDH1A1 block 16µM
Cc1ccc(-n2ncc3c(=O)n(CC(=O)NCc4ccco4)cnc32)cc1C	Lamin A splicing inconclusive, HPGD inh inconclusive, JMJD2E inh inconclusive, ALDH1A1 block inconclusive

Compound activity (PubChem BioAssay)
